This note sets out measurements from PubChem BioAssay AID651650 (Sanford-Burnham Center for Chemical Genomics, 2012).

The target in the assay is Neuropilin-1 (Homo sapiens) (UniProt O14786). The assay is described as follows: NRP-1 b1b2 CendR peptide binding inhibitors, dose response, biochemical, FP and AlphaScreen panel (AID 651650). The following applies: NRP-1 b1b2 / RPARPAR peptide binding, FP or AlphaScreen; run 1, at 100 µM (top of the series).
Sequence of Neuropilin-1 (Homo sapiens) (O14786 whole entry, looked up): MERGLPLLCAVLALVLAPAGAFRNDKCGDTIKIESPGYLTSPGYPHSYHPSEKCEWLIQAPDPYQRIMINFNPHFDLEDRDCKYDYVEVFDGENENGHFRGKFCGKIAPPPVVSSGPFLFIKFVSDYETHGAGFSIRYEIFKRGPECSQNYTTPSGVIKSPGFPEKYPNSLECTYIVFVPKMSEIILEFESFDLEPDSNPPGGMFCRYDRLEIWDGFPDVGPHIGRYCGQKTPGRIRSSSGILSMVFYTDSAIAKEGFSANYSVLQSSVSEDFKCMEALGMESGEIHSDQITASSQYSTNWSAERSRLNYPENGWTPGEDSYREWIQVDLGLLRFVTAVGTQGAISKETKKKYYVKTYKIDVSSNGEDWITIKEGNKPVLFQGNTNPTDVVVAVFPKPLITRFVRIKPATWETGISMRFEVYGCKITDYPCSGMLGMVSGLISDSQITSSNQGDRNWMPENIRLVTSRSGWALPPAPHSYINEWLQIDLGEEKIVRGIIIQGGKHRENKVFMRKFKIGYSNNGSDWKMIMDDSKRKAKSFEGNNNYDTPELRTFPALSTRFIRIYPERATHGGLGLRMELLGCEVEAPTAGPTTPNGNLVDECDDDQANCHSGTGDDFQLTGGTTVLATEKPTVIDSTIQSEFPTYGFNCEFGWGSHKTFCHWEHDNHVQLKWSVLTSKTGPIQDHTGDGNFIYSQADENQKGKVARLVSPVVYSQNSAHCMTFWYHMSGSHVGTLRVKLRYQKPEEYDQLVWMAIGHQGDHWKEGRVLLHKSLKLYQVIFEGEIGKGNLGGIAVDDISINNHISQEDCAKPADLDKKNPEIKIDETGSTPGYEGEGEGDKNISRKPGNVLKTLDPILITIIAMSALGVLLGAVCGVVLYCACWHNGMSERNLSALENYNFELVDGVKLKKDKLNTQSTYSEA
For `Cc1ccccc1NC(=O)c1cccc(NC(=O)CCC(=O)O)c1`, the inhibition was 28.1%.
As for `COc1ccccc1C(=O)NC(=O)CSc1nncn1C`, the inhibition is 30.4%.
Turning to `O=C(NNC(=O)C1CCN(c2ncccn2)CC1)c1ccc(F)cc1`, the inhibition was determined as 26.5%.
With `CN(C(=O)COC(=O)c1nc(-c2ccccc2)n(-c2ccccc2)n1)C1CCS(=O)(=O)C1` (centres undefined), the inhibition is -0.283%.
With `COCCNC(=S)N(CCc1c(C)[nH]c2ccc(F)cc12)Cc1cccs1`, the inhibition came out at 34.4%.
In the case of `Cc1ccc(Nc2c(-c3ccccc3O)nc3ncccn23)cc1`, the inhibition amounted to 19.2%.
In the case of `COc1ccc(Cl)cc1S(=O)(=O)N1CCN(CC(=O)C(C)(C)C)CC1` it was -4.16%; in that of `COc1ccc(C(=O)N[C@H](C(=O)Nc2nc3c(s2)CCCC3)C(C)C)cc1`, 22.5%.
On to `Cc1ccc(C(=O)OCC(=O)c2ccc(Cl)s2)s1`, for which the inhibition was 32%.
On to `CC(C)(C)C(=O)COC(=O)c1cc(-c2ccncc2)nc2ccccc12`, for which the inhibition was 19.4%.
With `CCN(CC)C(=O)CSc1nnc(-c2c[nH]c3ccccc23)o1`, the inhibition came out at 46.9%.
As to `Cc1ccccc1/C=C/c1nc2ccccc2c(=O)n1CCc1ccccc1`, the inhibition turned out to be 34.1%.
As for `O=C(NCCCN1CCOCC1)c1ccc2c(=O)n(-c3ccc(F)c(Cl)c3)c(=S)[nH]c2c1`, the inhibition worked out at 35.9%.
Regarding `c1ccc(OCCCN2CCCC2)cc1`, the inhibition was found to be 53.9%.
Next, `NC(=O)C1CCCN(C(=O)c2ccc3nc(Cc4cccc(Cl)c4)oc3c2)C1` (centres undefined): 101%; `CCCNC(=S)Nc1cccc(C(F)(F)F)c1`: -8.06%.
Regarding `CC1CCC(NC(=O)C2CCC(CNS(=O)(=O)c3cccc4cccnc34)CC2)CC1` (centres undefined), the inhibition is 19%.
Consider `O=C(COC(=O)C1CC(=O)N(Cc2ccccc2)C1)Nc1ccccc1F` (centres undefined), for which the inhibition was determined as 56.9%.
On to `Cc1cc2cc(CNC(=O)c3ccco3)ccc2n1C`, for which the inhibition worked out at 40.6%.
In the case of `O=C(c1ccccn1)N1CCN(S(=O)(=O)c2ccccc2)CC1`, the inhibition was 80.9%.
For the compound `O=C1CCC[C@@H]2Cc3nc4cc5c(cc4cc3[C@@H]3CCN1[C@H]23)OCO5`, the inhibition was 30.9%.
As to `CN(C)Cc1cc(C(F)(F)F)ccc1C(O)(c1ccccc1)c1ccccc1`, the inhibition is -5.25%.
In the case of `NC1=NC[C@@H](Cc2ccc(O)cc2)N1CCCCC1CCCCC1` it was 26.5%; in that of `CCOC(=O)[C@]12CCCC=C1N(CCC1=CCCCC1)C(=O)[C@H](CC(=O)NCC13CC4CC(CC(C4)C1)C3)C2`, 20.7%.
For `NC(=O)C(c1ccc(Cl)cc1Cl)c1ncc(C(F)(F)F)cc1Cl` (centres undefined), the inhibition stood at 88.6%.
As to `Cc1nc(SCc2ccc(C(=O)O)cc2)nc2c1CCCC2`, the inhibition was found to be 41.7%.
In the case of `OCCCc1n[nH]c(=S)n1-c1ccccc1` it was 31.2%; in that of `COC(=O)CCCC1=CC2=CC(=O)C(C)(OC(=O)c3cccs3)C(=O)C2=CN1CCCOC(C)C` (centres undefined), 93.3%.
Take `O=C(O)CSc1nnc(-c2ccc(Cl)cc2Cl)n1-c1ccc(Cl)cc1`: the inhibition came to 74.1%.
For the compound `CC(C)Cc1ccc(C(C)C(=O)Nc2ccc(O)cc2)cc1` (centres undefined), the inhibition worked out at 34.6%.
Turning to `Cn1cnc2cc(NC(=O)c3ccco3)ccc21`, the inhibition came out at 77.5%.
As for `Cc1cc(C)cc(N(CCC(=O)O)S(=O)(=O)c2ccc3ccccc3c2)c1`, the inhibition stood at 38.7%.
For the compound `Cc1ccnc(N2CCC(C(=O)Nc3ccc4c(c3)OCCO4)CC2)n1`, the inhibition was 41.7%.
As to `Cc1ccc(N(C(=O)c2ccc(CN3CCOCC3)o2)C(C(=O)NCCC(C)C)c2cccs2)c(C)c1` (centres undefined), the inhibition was determined as 16%.
Take `O=C1c2cc([N+](=O)[O-])cc3cc([N+](=O)[O-])cc(c23)C(=O)N1c1ccccn1`: the inhibition was 17.2%.
For `CCCCc1ccc(S(=O)(=O)N2CCC3(CC2)OCCO3)cc1`, the inhibition stood at 16.7%.
As for `O=C(NCCOC(=O)c1ccccc1)c1ccccc1`, the inhibition worked out at 72.3%.
Take `CC(Nc1nc(-c2ccc(F)cc2)cs1)c1nc2cc(C(F)(F)F)ccc2n1CCOCCO` (centres undefined): the inhibition amounted to 43.3%.
In the case of `CCc1ccc(C2CC(=O)N(c3cccc(F)c3)C3=C2C(=O)OC3)cc1` (centres undefined) it was 33.7%.
